Assay outcomes from PubChem.
In the library only some 15% were active in any assay of this set; here they are far more common.
HCMV antiviral: qHTS Assay for inhibitors of the human cytomegalovirus (HCMV). HFF cells, HCMV-luciferase reporter, 72 h; hits give low values. activity change, negative = inhibition, % at 57.5 µM. hit rate 4.5% among 410,000. AID 1259415, 2018; in the data active means activity change below about -60%; inconclusive means no clear call, values can overlap the other calls; inactive means above about -39%
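Luciferase read-out from HCMV-luciferase-infected HFFs (MOI 1 PFU/cell) 72 h post infection at 37C; compounds added after 16 h cell attachment; activity normalized between buffer-only basal and Salinomycin (10uM) inhibitor controls.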
SARS PLpro yeast: qHTS of Yeast-based Assay for SARS-CoV PLP; S. cerevisiae expressing SARS-CoV PLpro, growth rescue; Potency, µM (top dose mostly 32.9 µM), most hits filed as activators; hit rate 0.19% among 330,000; calls by dose curve; further: nearly all actives have a fitted effect of over 55% in size
HCV inhibitor: qHTS Assay for Inhibitors of Hepatitis C Virus (HCV). hit rate 3.4% among 340,000. Potency, µM (highest dose often 41.8 µM), most hits filed as inhibitors. Huh7.5.1 HCVcc-Cre infection, luciferase reporter, 44 h
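Antiviral activity was scored by luciferase reporter output from cells infected with HCVcc-Cre (~0.5 moi) in presence of compound, 44 h infection period, cells seeded 1,000/well 4 h prior.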
Pf growth 96h: Primary qHTS for delayed death inhibitors of the malarial parasite plastid, 96 hour incubation; P. falciparum luciferase reporter growth, 96 h; Potency, µM (doses to about 28.7 µM), actives largely listed as inhibitors; hit rate 6.9% among 320,000; AID 504834, 2011
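Cell-based qHTS: luciferase-tagged P. falciparum in erythrocytes (2% hematocrit, 0.05% parasitemia final) incubated with compounds for 96 hours, 37 C, 5% CO2; luciferase detection reagent then added and luminescence measured.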
Sm TGR block: qHTS Assay for the Inhibitors of Schistosoma Mansoni Peroxiredoxins. Potency, µM (titrated, usually from 114 µM), actives largely listed as inhibitors. Schistosoma mansoni thioredoxin glutathione reductase (TGR), Q962Y6. hit rate 3% among 360,000. purified TGR, DTNB reduction, TNB absorbance 405 nm; further: nearly all actives have a fitted effect of over 60% in size
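Kinetic colorimetric format: TGR-catalysed, NADPH-driven DTNB reduction monitored via TNB absorbance. Enzyme dispensed at 20 nM; compound exposure 15 min at room temperature before reaction start.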
Pf growth 48h: Primary qHTS for delayed death inhibitors of the malarial parasite plastid, 48 hour incubation; hit rate 5.9% among 310,000; AID 504832, 2011; Potency, µM (doses to about 28.7 µM), hits mostly inhibitors; P. falciparum luciferase growth in erythrocytes, 48 h
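In quantitative HTS format, infected erythrocytes bearing luciferase-reporter parasites were treated for a single generation at 37 C. Luminescence after adding detection reagent served as the growth measure.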
Hits are given with their value; n = inactive; u = inconclusive; x = no result shown. Unless noted, the call rests on the fitted dose curve; in most records, active means well fitted curve in the direction sought with a large enough effect; inconclusive means small, poorly fitted or top-dose-only effect, or another doubt; inactive means no such curve, though single readings can be large; an effect the other way counts as inactive or inconclusive.

SMILES	HCMV antiviral	SARS PLpro yeast	HCV inhibitor	Pf growth 96h	Sm TGR block	Pf growth 48h
Cn1ncc2c(O/N=C(\N)c3ccc(C(C)(C)C)cc3)ncnc21	x	n	5.6µM	u	n	u
CCN1CCN(C(c2ccc(F)cc2)c2sc3nc(-c4ccco4)nn3c2O)CC1 (centres undefined)	n	x	x	x	n	x
O=C(C(=O)N1CCCc2ccccc21)N1CCCc2ccccc21	n	n	n	u	n	n
OC(COc1ccc(C2C=CCC2)cc1)CN1CCCCC1 (centres undefined)	n	n	u	n	n	u
COc1ccc(C)cc1S(=O)(=O)N(C)CC(=O)NCc1ccco1	n	n	n	x	31.6µM	n
C#CCn1c(=NC(=O)c2ccc(Br)s2)sc2cccc(OC)c21	n	n	n	u	n	u
CCN(C(=O)Cn1nnc2sc3c(c2c1=O)CCC(C(C)(C)C)C3)c1cccc(C)c1 (centres undefined)	n	x	x	x	n	x
COCCn1c(SC(C(=O)Nc2cc(C)ccc2OC)c2ccccc2)nnc1-c1ccc(Cl)cc1 (centres undefined)	n	n	n	9.3µM	n	13µM
CCCC(=O)N1CCCC1(C)C(=O)Nc1cc(OC)c(OC)c(OC)c1 (centres undefined)	n	x	x	x	x	x
Cc1coc2c(C)c3oc(=O)c(CCC(=O)NCCCn4ccnc4)c(C)c3cc12	n	n	u	u	n	10.4µM
C=CCOc1ccc(/C=C2/C(=N)N3N=C(CC(=O)N4CCCC4)SC3=NC2=O)cc1OC	n	n	n	n	n	n
N#Cc1ccccc1NC(=O)c1ccc2c(c1)OCCO2	n	n	n	n	n	n
c1ccc(OCCSc2ncnc3nc[nH]c23)cc1	n	x	n	x	x	x
CCOc1ccc(OCc2ccc(C(=O)NCc3cccnc3)o2)cc1	n	n	u	u	n	n
CCN(CC)C(=O)CC(c1ccc(F)cc1)c1ccc(OC(C)C)cc1 (centres undefined)	x	n	n	n	n	u
CCN(CC)S(=O)(=O)c1ccc2c(c1)N(CC(=O)Nc1ccc(C)cc1C)C(=O)C1CCCN21 (centres undefined)	n	x	x	x	n	x
O=C(COc1ccc(Cl)cc1Cl)NN=C1c2ccccc2-c2ccccc21	-61	n	n	n	n	n
O=C(NCCN1CCOCC1)c1ccc(NC(=O)c2ccc(Br)o2)cc1	n	x	x	x	x	x
CC(C)(C)c1ccc(-c2noc(CCC(=O)Nc3cccc(Cl)c3)n2)cc1	-89	x	x	x	n	x
Cc1ccc(NC(NC(=O)OCCn2c([N+](=O)[O-])cnc2C)C(Cl)(Cl)Cl)cc1 (centres undefined)	x	n	n	u	n	5.22µM
CCOC(=O)N1CCc2c(sc(NCc3cccs3)c2C(=O)Nc2cc(OC)ccc2OC)C1	n	x	x	x	n	x
O=S(=O)(c1ccccc1)[C@@]1(c2ccc(Br)cc2)C[C@@H]2ON=C(c3cccc(Br)c3)[C@@H]2C1	n	n	n	u	n	9.28µM
CC(=O)c1ccc(Oc2cc(C)nc(NCc3ccccc3)n2)cc1	n	n	13µM	u	n	u
COc1ccc(C)cc1N	n	x	x	x	x	x
Cc1ccc2[nH]c3c(=O)n(CC(=O)N4CCN(c5cccc(C(F)(F)F)c5)CC4)ncc3c2c1	n	x	x	x	n	x
SMILES	HCMV antiviral	SARS PLpro yeast	HCV inhibitor	Pf growth 96h	Sm TGR block	Pf growth 48h
O=C(O)C/C=C(\NC(=O)OCc1ccccc1)C(=O)OCc1ccccc1	n	n	n	n	16µM	n
CC(=O)c1c(C)n(-c2cccc(Cl)c2)c2ccc(O)cc12	-68.2	n	n	2.62µM	n	n
CCOc1cccc(N(C(=O)C2COc3ccccc3O2)C(C(=O)NC2CCCCC2)c2ccc(O)cc2)c1 (centres undefined)	n	n	n	n	n	13µM
COc1ccc(NC(=O)CN(C)CC(=O)NC(=O)NC2CCCCC2)cc1	n	n	n	n	n	n
CCOC(=O)[C@H]1[C@H]2COc3cc(OC)ccc3[C@@H]2N2C(=O)N(c3ccc(Cl)cc3)C(=O)[C@@]12C	x	n	n	5.22µM	n	n
O=C(CCN1C(=O)c2ccccc2Sc2ncccc21)Nc1ccc(F)cc1	n	x	x	x	16µM	x
Cc1nn(-c2ccccc2)c(C)c1-c1nnc(-c2c(C)nn(-c3ccccc3)c2C)o1	n	n	u	u	n	11.7µM
CCCCn1c(N)c(N(C(=O)CSc2nnc(C)n2-c2ccccc2)C2CCCC2)c(=O)[nH]c1=O	n	n	n	n	n	n
COc1ccc(CNC(=O)COc2ccc(C(=O)c3ccc(F)cc3)cc2)cc1	n	n	u	n	n	n
Cc1csc(SCC(=O)Nc2cc([N+](=O)[O-])ccc2F)n1	n	n	n	u	n	u
N#Cc1c(N)nc(Sc2ccc(Cl)cc2)c(C#N)c1-c1ccccc1Cl	-78	n	11µM	7.4µM	n	u
COc1ccccc1-c1cc2nc(C)c(CCC(=O)NC(C)CCc3ccco3)c(C)n2n1 (centres undefined)	n	n	u	n	n	x
COc1ccc(-n2c(=O)c(CCC(=O)N3CCC(C)CC3)nc3ccccc32)cc1	n	n	u	u	n	9.3µM
CC(OC(=O)c1ccc(Br)o1)C(=O)NCC1CCCCC1 (centres undefined)	n	n	u	x	x	x
O=C(Nc1ccc2c3c(cccc13)CC2)c1cccc([N+](=O)[O-])c1	-60.8	n	n	u	n	n
O=[N+]([O-])c1ccc(NCCNS(=O)(=O)c2ccccc2)c(C(F)(F)F)c1	n	n	n	u	n	u
CCC(C)[C@H](NC(=O)c1cc2cc(Cl)ccc2n1C)C(=O)N1CCC(C(=O)O)CC1 (some centres undefined)	-68	n	n	n	n	n
CCOC(=O)c1nnn(-c2nonc2N)c1CS(=O)(=O)c1ccccc1	n	n	n	12µM	n	n
CN1C(C(=O)c2ccccc2)=C(NC(=O)c2ccccc2Br)c2ccccc2S1(=O)=O	n	x	x	x	n	x
N#Cc1cn(CCOc2ccc(F)cc2)c2ccccc12	n	n	u	n	n	10µM
O=C(C1=C[C@H](c2ccc3c(c2)OCO3)C[C@H](OCCCCO)O1)N1CCN(Cc2ccccc2)CC1	n	n	u	13µM	25µM	u
CCN1CCN(C(c2cccc(Cl)c2)c2c(O)cc(C)n(CCOC)c2=O)CC1 (centres undefined)	n	x	x	x	5.6µM	x
Nc1cc[n+](CC(=O)c2ccccc2)cc1	n	n	u	n	n	u
COCCN(C(=O)C1CC(=O)N(Cc2ccccc2)C1)c1nc(-c2ccc([N+](=O)[O-])cc2)cs1 (centres undefined)	u	n	u	u	n	13µM
Cc1cc(S(=O)(=O)NC2CCCCC2)ccc1OCC(=O)NCc1ccccn1	n	n	n	u	n	13µM
